Laboratory results published in PubChem BioAssay AID488789 (Broad Institute, 2010).
Results with a measured potency or affinity are listed apart. Results filed as inconclusive are left out.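 How the source made its calls: active means samples whose fitted half-maximal inhibition concentration is no more than ten times the top valid dose tested; inconclusive means flat response between -70 and -30, or invalid curve fit; inactive means flat within 30 of zero, potency above limit, or signal rising.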

Target: Trypsin (Sus scrofa) (UniProt P00761)
Sequence (P00761 whole entry, looked up): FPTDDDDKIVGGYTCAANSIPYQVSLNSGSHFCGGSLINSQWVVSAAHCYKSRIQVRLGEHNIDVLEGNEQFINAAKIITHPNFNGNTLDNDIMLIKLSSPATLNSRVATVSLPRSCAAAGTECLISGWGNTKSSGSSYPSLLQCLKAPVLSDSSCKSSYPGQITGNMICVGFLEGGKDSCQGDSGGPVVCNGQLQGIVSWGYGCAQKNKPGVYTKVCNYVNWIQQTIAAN
Assay: trypsin protease activity blockade – biochemical, quenched peptide fluorescence, cherry-pick, selectivity assay for Rce1 protease inhibitor project, dose response (AID 488789)
Settings: porcine trypsin, quenched peptide cleavage fluorescence; series mostly up to 10 µM; activity change, negative = inhibition: at the top concentration

Activity change, negative = inhibition, inactive:
COc1cc2c(cc1OC)C(C)=NC1(CCCCC1)C2 -10.1%, Cc1cccc(N2CCc3c2nc2ccc(Br)cc2c3N)c1 -7.41%, CSc1ccc(C(=O)C2CCCN(C(=O)c3cccnc3SC)C2)cc1 (stereo not drawn) 2.24%, Cc1ccc(-c2c(C(=O)N/N=C/c3cccc(Cl)c3)nnn2-c2nonc2N)cc1 3.16%, CCC(C)(C)c1ccc(OCCCC[n+]2cccc(C)c2)c(C(C)(C)CC)c1 15.5%, C=C(C)CSc1nc2sc3c(c2c(=O)n1-c1ccc(OC)cc1)CCN(C)C3 5.09%, CCCN(CCC)CCNC(=O)c1cc2c(-c3ccccc3F)nn(C)c2s1 10.6%, COc1ccccc1-c1nnc2sc(-c3ccc(N(C)C)cc3)nn12 -5.89%, O=C(CCCn1c(=O)[nH]c2ccc(Br)cc2c1=O)NCc1ccc(Cl)cc1 -3.19%, Cc1cc(C)cc(Nc2nc(-c3ccc(S(=O)(=O)N4CCCC4)cc3)cs2)c1 6.56%, CCCCCCCCCCOC(=O)Cn1c(COc2ccccc2C)[n+](C)c2ccccc21 10.7%, CCOc1ccc(-c2c(C(=O)N/N=C/c3cccs3)nnn2-c2nonc2N)cc1 -4.32%, CCCCCCCCNC(C)C(O)c1ccc(SC(C)C)cc1 (stereo not drawn) 3.86%, COc1ccc(C2c3c(ncn(CCCO)c3=N)Oc3ccc4ccccc4c32)cc1 (stereo not drawn) 0.00832%, CC(C)CNC(=O)COc1cccc(C(=O)NCc2ccccc2)c1 7.6%, CCc1ccc(Nc2n[n+](-c3ccccc3)c(/C=C/c3ccccc3)s2)cc1 7.2%, Cc1ccc(C(=O)c2c3ccccc3[n+]([O-])n2CCO)cc1 -5.98%, COc1ccc(OC)c(Cc2nnc(CCC(=O)N3CCN(C4CCCC4)CC3)o2)c1 -6.54%
